Screens: PubChem, Broad Institute
In the library only some 7.9% were active in any assay of this set; here they are far more common.
NOMO-1 viab: NOMO-1 AML cell viability reduction, primary screen, STK33 inhibitor project, CellTiter-Glo luminescence; NOMO-1 AML viability, 72 h; inhibition, % (test concentration not listed); 7.5% of 37,000 active; AID 2330, 2010; in the data active = inhibition above about 80%; inconclusive = no clear call, values can overlap the other calls
Hedgehog inh: Hedgehog pathway signaling inhibitors, primary screen, luminescence, Shh-LIGHT2 cells, Gli-luciferase; Shh-LIGHT2 Gli-luciferase reporter, 30 h; 2.1% of 22,000 active; inhibition, % (test concentration not listed);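 active = mean inhibition across valid replicates above about 65%, limit read from the data; inconclusive = mean under the limit, yet half or more replicates past it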;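 note: pathway switched on by Shh-conditioned medium diluted 1 in 25 in low serum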
MITF inh: inhibitors of MITF, primary screen, MITF inhibitor project, cell-based, luminescence; 0.28% of 37,000 active; inhibition, % (concentration not given with the values); TRPM1 promoter luciferase, 24 h; in the data active = inhibition above about 85%; inconclusive = no clear call, values can overlap the other calls; inactive = below about 68%;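 note: human melanocyte line stably carrying TRPM1 promoter luciferase reporter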
Of the large screens only hits and unclear results are named; the others gave an inactive call; ! = not confirmed by another sample.

C[C@@H]1CN([C@@H](C)CO)C(=O)c2cc(NS(=O)(=O)c3cccs3)ccc2O[C@H]1CN(C)S(=O)(=O)c1ccc(Cl)cc1	none (no result: Hedgehog inh)
C[C@@H]1CN([C@@H](C)CO)C(=O)c2cc(NC(=O)Cc3cn(C)c4ccccc34)ccc2O[C@H]1CN(C)Cc1ccc2c(c1)OCO2	none (no result: Hedgehog inh)
Cn1c(-c2nonc2NC(=O)c2ccccc2Br)nc2ccccc21	none (no result: Hedgehog inh)
COc1ccc(C)cc1N(CC(=O)Nc1ccccc1C(F)(F)F)S(C)(=O)=O	none (no result: Hedgehog inh)
C[C@@H]1CN([C@H](C)CO)C(=O)c2cc(NC(=O)Cc3ccccc3)ccc2O[C@@H]1CN(C)Cc1ccc(-c2ccccc2)cc1	none (no result: Hedgehog inh)
CCN(CC)C(=S)SC1=CCS(=O)(=O)C1	none
C[C@H]1CN([C@@H](C)CO)C(=O)c2cccc(NC(=O)c3ccncc3)c2O[C@@H]1CN(C)C(=O)Nc1ccccc1	none
Cn1c(CSCc2ccccc2)c(C#N)c2ccccc21	none (no result: Hedgehog inh)
C[C@H]1CN([C@@H](C)CO)C(=O)Cc2cc(NC(=O)Nc3cccc4ccccc34)ccc2O[C@@H]1CN(C)Cc1ccc(C(=O)O)cc1	none
C[C@@H]1CN([C@@H](C)CO)C(=O)c2cccc(NS(=O)(=O)c3cn(C)cn3)c2O[C@@H]1CN(C)C(=O)NC1CCCCC1	none (no result: Hedgehog inh)
Cc1sc2c(c1C)CN(C(C)(C)C)CN2C(=O)c1ccccc1	none
C[C@@H]1CN([C@H](C)CO)C(=O)Cc2cc(NS(=O)(=O)c3cccs3)ccc2O[C@H]1CN(C)Cc1ccccc1	none
C=C1CCC2C(C)(CO)CCCC2(C)C1CC/C(C)=C/C(=O)O (stereo not given)	none (no result: NOMO-1 viab, MITF inh)
COc1ccc(NC(=O)Nc2ccc3c(c2)C(=O)N([C@@H](C)CO)C[C@@H](C)[C@H](CN(C)Cc2ccc(Oc4ccccc4)cc2)O3)cc1	none
COc1ccc(NC(=O)Nc2ccc3c(c2)C(=O)N([C@H](C)CO)C[C@@H](C)[C@@H](CN(C)Cc2ccc(-c4ccccc4)cc2)O3)cc1	NOMO-1 viab 93.7
C[C@@H]1CN([C@H](C)CO)C(=O)Cc2cc(NS(=O)(=O)c3cn(C)cn3)ccc2O[C@H]1CN(C)CC1CCCCC1	none
C=C1CCC2[C@](C)(CCC[C@]2(C)C(=O)O)[C@H]1CC/C(C)=C/C(=O)OC (stereo not given in full)	none
C[C@@H]1CN([C@H](C)CO)C(=O)c2cc(NC(=O)Cc3cn(C)c4ccccc34)ccc2O[C@@H]1CN(C)Cc1ccc(-c2ccccc2)cc1	NOMO-1 viab 112 (no result: Hedgehog inh)
Cc1nn(-c2cc(Cl)ccc2Cl)c(N)c1-c1nc(-c2ccccc2)cs1	none (no result: Hedgehog inh)
CCc1oc2ccccc2c1C(=O)c1ccc(OC(C)=O)cc1	NOMO-1 viab 136
FC(F)(F)c1cc(-c2cn3ccccc3n2)cc(C(F)(F)F)c1	none
CC(C)N(CCC#N)S(=O)(=O)c1ccccc1[N+](=O)[O-]	none (no result: Hedgehog inh)
C[C@H](CO)N1C[C@H](C)[C@H](CN(C)Cc2ccc(C(F)(F)F)cc2)Oc2c(NC(=O)Nc3ccc4c(c3)OCO4)cccc2C1=O	NOMO-1 viab inconclusive
Cc1noc(C)c1NC(=O)Nc1ccc2c(c1)C(=O)N([C@H](C)CO)C[C@@H](C)[C@@H](CN(C)Cc1ccc(Oc3ccccc3)cc1)O2	Hedgehog inh 67
COc1ccccc1-c1cc(C(F)(F)F)nc(S(=O)(=O)CCCC(=O)N2CCOCC2)n1	NOMO-1 viab 135.9 (no result: Hedgehog inh)
CCn1c2ccccc2c2cc(CNCCc3ccc(Cl)cc3)ccc21	NOMO-1 viab 113
C[C@@H]1CN([C@H](C)CO)C(=O)c2cccc(NC(=O)Nc3ccc(C(F)(F)F)cc3)c2O[C@@H]1CN(C)S(=O)(=O)c1ccc(Cl)cc1	NOMO-1 viab 117
C[C@H](CO)N1C[C@H](C)[C@@H](CN(C)Cc2ccc3c(c2)OCO3)Oc2c(NC(=O)c3ccc(-c4nccs4)cc3)cccc2C1=O	none
C[C@H]1CN([C@@H](C)CO)C(=O)c2cccc(NC(=O)C3CC3)c2O[C@H]1CN(C)Cc1ccc(C(=O)Nc2ccccc2N)cc1	NOMO-1 viab 93.7 (no result: Hedgehog inh)
C[C@H]1CN([C@@H](C)CO)C(=O)Cc2cc(NC(=O)Nc3ccc(C(F)(F)F)cc3)ccc2O[C@@H]1CN(C)Cc1ccc(-c2ccccc2)cc1	NOMO-1 viab 127
O=C1OCCC1Sc1nnc(-c2ccccc2[N+](=O)[O-])o1 (stereo not given)	none (no result: Hedgehog inh)
O=c1c(N2CCOCC2)nnc2sc3ccccc3n12	none
Cc1ccc(OCC(O)Cn2cnc3ccccc32)cc1 (stereo not given)	none (no result: Hedgehog inh)
CCOC(=O)c1cnc2ccc(OCC)cc2c1NC(C)CC (stereo not given)	NOMO-1 viab 117.1
COc1cc(OC)cc(-c2nc(N)c3c(C)c(-c4ccc(OC)c(OC)c4)sc3n2)c1	NOMO-1 viab 115
C[C@@H]1O[C@@H](O[C@H]2[C@H](O)[C@@H](O[C@@H]3O[C@H](CO)[C@@H](O)[C@H](O)[C@H]3O)[C@H](O[C@H]3CC[C@@]4(C)C(=CC[C@@H]5C4CC[C@@]4(C)C5C[C@@H]5O[C@]6(CC[C@@](C)(CO)O6)[C@@H](C)[C@@H]54)C3)O[C@@H]2CO)[C@H](O)[C@H](O)[C@H]1O (stereo not given in full)	none
COc1cccc2c1C(=O)c1c(O)c3c(c(O)c1C2=O)C[C@@](O)(C(=O)CO)C[C@@H]3OC1CC(N)C(O)C(C)O1 (stereo not given in full)	NOMO-1 viab 98, Hedgehog inh 83
C=CCn1c(-c2cccs2)nc(-c2ccccc2)c1-c1ccccc1	NOMO-1 viab 121
C/C=C(\CO)C(=O)O[C@H]1[C@H](O)[C@@H](C(=O)OC)O[C@@H]2C[C@H]3OC(n4cnc5c(N)ncnc54)[C@H](OC)[C@H]3O[C@]21O (stereo not given in full)	none
NNC(=O)Cn1c2ccccc2c2ccccc21	NOMO-1 viab 100 (no result: Hedgehog inh)
Nc1nc2ccc(OC(F)(F)F)cc2s1	Hedgehog inh 68!
C[C@@H]1CN([C@H](C)CO)C(=O)c2cccc(NC(=O)NC3CCCCC3)c2O[C@H]1CN(C)S(=O)(=O)c1ccc(F)cc1	none
C[C@@H]1CN([C@H](C)CO)C(=O)Cc2cc(NC(=O)Nc3ccc(C(F)(F)F)cc3)ccc2O[C@@H]1CN(C)Cc1ccncc1	NOMO-1 viab inconclusive
Cc1noc(C)c1NC(=O)Nc1cccc2c1O[C@H](CN(C)S(=O)(=O)c1ccc(Cl)cc1)[C@H](C)CN([C@H](C)CO)C2=O	none
C[C@@H]1CN([C@H](C)CO)C(=O)c2cccc(NC(=O)c3ccc(-c4nccs4)cc3)c2O[C@H]1CN(C)Cc1ccc(Oc2ccccc2)cc1	none
Cc1ccc(S(=O)(=O)N(C)C[C@@H]2Oc3c(NC(=O)Nc4ccccc4)cccc3C(=O)N([C@@H](C)CO)C[C@H]2C)cc1	none
Cc1ccc(N(Cc2ccco2)C(=O)c2cccc(S(=O)(=O)N3CCOCC3)c2)cc1	none (no result: Hedgehog inh)
Cc1ccc(S(=O)(=O)Nc2ccc3c(c2)C(=O)N([C@H](C)CO)C[C@H](C)[C@@H](CN(C)Cc2ccc(-c4ccccc4)cc2)O3)cc1	none (no result: Hedgehog inh)
Cn1c(SCC(=O)Nc2ccc(Br)c(Cl)c2)nnc1-c1ccco1	none (no result: Hedgehog inh)
CC1CCc2sc3ncnc(NCCN4CCOCC4)c3c2C1 (stereo not given)	none (no result: Hedgehog inh)
CNC[C@@H]1OCCCC[C@@H](C)Oc2ccc(NC(=O)Nc3ccc(C(F)(F)F)cc3)cc2C(=O)N([C@H](C)CO)C[C@@H]1C	none
C[C@H]1CN([C@@H](C)CO)C(=O)Cc2cc(NS(=O)(=O)c3cccs3)ccc2O[C@@H]1CN(C)Cc1ccc(-c2ccccc2)cc1	NOMO-1 viab 89.2
C[C@@H]1CN([C@@H](C)CO)C(=O)c2cccc(NC(=O)Nc3ccc(C(F)(F)F)cc3)c2O[C@@H]1CN(C)Cc1ccc2c(c1)OCO2	NOMO-1 viab 105.7
C[C@@H]1CN([C@H](C)CO)C(=O)Cc2cc(NS(=O)(=O)c3ccc(F)cc3)ccc2O[C@@H]1CN(C)Cc1ccc2c(c1)OCO2	none
C[C@H]1CN([C@@H](C)CO)C(=O)c2cccc(NC(=O)Nc3cccc4ccccc34)c2O[C@H]1CN(C)Cc1ccc(Oc2ccccc2)cc1	NOMO-1 viab 93
C[C@@H]1CN([C@H](C)CO)C(=O)c2cc(NC(=O)Cc3cn(C)c4ccccc34)ccc2O[C@@H]1CN(C)Cc1ccc(Oc2ccccc2)cc1	NOMO-1 viab 108, Hedgehog inh inconclusive
